Values without a mark were called inactive.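 How the source made its calls: active = AUC reduced over 20% with Padj below 0.05 in at least 2 of 3 replicates; inactive = otherwise.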
How the values were obtained:
Assay in all cases: growth AUC relative to DMSO control (median of replicates) (fraction); higher = more growth (less inhibition), active = hit call of the paper
Settings in all cases: 20 µM; 24 h
Akkermansia muciniphila = system: Akkermansia muciniphila
Summary of the method: (§1)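 Hourly OD600 readings over 24 h tracked anaerobic gut bacterial monocultures grown at 37 °C in mGAM from OD600 0.05 with 20 µM compound (1% DMSO). After the minimum OD was set to 0, area under the growth curve was normalised to the plate median of solvent-only wells, or to row and column medians on the industrial chemical plate. Values are medians of three biological replicates grown on separate days.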

Bacteroides caccae = system: Bacteroides caccae
Summary of the method: as §1

Bacteroides clarus = system: Bacteroides clarus
Summary of the method: as §1

Bacteroides dorei = system: Bacteroides dorei
Summary of the method: as §1

Bacteroides stercoris = system: Bacteroides stercoris
Summary of the method: as §1

[1] = system: Bacteroides thetaiotaomicron
Summary of the method: as §1

Bacteroides uniformis = system: Bacteroides uniformis
Summary of the method: as §1

[2] = system: Bifidobacterium longum subsp. longum
Summary of the method: as §1

Clostridium difficile = system: Clostridium difficile
Summary of the method: as §1

Collinsella aerofaciens = system: Collinsella aerofaciens
Summary of the method: as §1

Coprococcus comes = system: Coprococcus comes
Summary of the method: as §1

Escherichia coli ED1a = system: Escherichia coli ED1a
Summary of the method: as §1

Escherichia coli IAI1 = system: Escherichia coli IAI1
Summary of the method: as §1

Eubacterium rectale = system: Eubacterium rectale
Summary of the method: as §1

[3] = system: Fusobacterium nucleatum subsp. animalis
Summary of the method: as §1

Lactobacillus gasseri = system: Lactobacillus gasseri
Summary of the method: as §1

Lactobacillus paracasei = system: Lactobacillus paracasei
Summary of the method: as §1

Odoribacter splanchnicus = system: Odoribacter splanchnicus
Summary of the method: as §1

[4] = system: Parabacteroides distasonis
Summary of the method: as §1

Parabacteroides merdae = system: Parabacteroides merdae
Summary of the method: as §1

Structure (SMILES)	growth AUC (Akkermansia muciniphila)	growth AUC (Bacteroides caccae)	growth AUC (Bacteroides clarus)	growth AUC (Bacteroides dorei)	growth AUC (Bacteroides stercoris)	growth AUC [1]	growth AUC (Bacteroides uniformis)	growth AUC [2]	growth AUC (Clostridium difficile)	growth AUC (Collinsella aerofaciens)	growth AUC (Coprococcus comes)	growth AUC (Escherichia coli ED1a)	growth AUC (Escherichia coli IAI1)	growth AUC (Eubacterium rectale)	growth AUC [3]	growth AUC (Lactobacillus gasseri)	growth AUC (Lactobacillus paracasei)	growth AUC (Odoribacter splanchnicus)	growth AUC [4]	growth AUC (Parabacteroides merdae)
CC(C)(C)C(=O)C(Oc1ccc(Cl)cc1)n1ccnc1 (stereo not given)	1.07	0.971	0.987	0.98	1.04	0.944	0.984	1.01	0.962	0.94	0.629 (active)	1.03	0.994	0.414 (active)	1.02	0.918	0.971	0.994	0.938	0.96
CCNc1nc(NCC)nc(OC)n1	0.914	1.02	1.02	1	1.01	0.967	0.992	0.957	1	0.992	1.05	1.03	0.975	1	1.01	0.921	0.977	1.01	1.04	1
CS(=O)(=O)c1ccc(C(=O)O)c(N)c1	1.13	0.993	1.01	1.02	1.03	0.994	1.03	1	1.03	1.03	1.05	1.02	1.01	1.05	1.08	1.13	1	1.02	1.04	1.01
CCCNCCOc1c(Cl)cc(Cl)cc1Cl	0.946	0.972	0.979	0.985	0.898	0.979	1	0.918	0.973	0.98	0.927	0.944	0.953	0.924	0.918	0.953	0.966	0.999	0.972	0.997
NS(=O)(=O)[O-].[NH4+]	1.11	1.01	1.03	1.02	1.05	1.02	1.05	1.06	1.05	0.998	1.06	1.03	1.02	1.09	1.09	0.996	0.997	0.988	1.02	1.06
C=CCc1ccc(OC)c(OC)c1	1.02	1.04	0.998	1.06	1.01	1.03	1.04	1.11	0.984	1.03	1.01	0.994	1.04	1	1.06	1.03	1	0.694 (active)	1.3	1.04
CC(C)OC(=O)[C@@H](C)N(C(=O)c1ccccc1)c1ccc(F)c(Cl)c1	0.996	0.961	0.99	1.02	0.99	0.984	1.04	1.01	0.978	0.954	1.05	1.03	1	1.27	1.1	0.933	1.09	0.977	1	1.01
COC(=O)c1ccc(C)cc1C1=NC(C)(C(C)C)C(=O)N1 (racemic)	1.03	1.01	0.971	0.975	0.863	0.976	1	1	0.972	0.957	0.993	0.969	0.97	1.03	0.916	0.931	0.959	1.07	1.03	0.976
Cc1c(C(=O)c2c[nH]n(C)c2=O)ccc(S(C)(=O)=O)c1C1=NOCC1	0.937	1.03	0.983	0.989	0.895	1	1.01	1.13	1	0.976	1.02	0.984	0.981	0.99	0.972	0.999	0.954	1.04	1.04	1
CCCCOCCOC(=O)COc1nc(Cl)c(Cl)cc1Cl	1.02	0.954	0.956	0.948	0.995	0.963	0.928	0.934	0.979	0.977	0.982	0.994	0.973	1.02	0.984	0.917	0.962	1.09	0.978	0.956
NC1=C(Cl)C(=O)c2ccccc2C1=O	0.886	1.12	0.716 (active)	0.965	0.83	0.906	0.88	0.887	0.938	1.01	1	0.896	0.804	1.19	1.25	0.863	0.995	0.876	0.528 (active)	0.88
COc1cc(OC)nc(NC(=O)NS(=O)(=O)Nc2ccccc2C(=O)N(C)C)n1	1.01	1	0.983	1.02	0.982	0.986	1.01	0.975	0.974	0.992	0.994	0.981	0.992	0.972	0.94	1.03	0.939	0.997	1.03	1.02
O=[N+]([O-])c1ccc(Oc2c(Cl)cc(Cl)cc2Cl)cc1	0.832	1.02	0.907	1.01	1.07	0.971	0.914	0.985	1.02	0.935	0.95	1.01	1.03	1.02	1.05	0.874	1.05	1.03	0.623 (active)	0.899
C[S+](C)CCC(=O)O.[Cl-]	0.964	1.03	0.974	1.04	0.974	1	1.01	1.01	1.01	0.986	0.97	0.985	1.01	0.923	0.939	1.08	1.01	0.979	0.959	1.02
CCCCC(CC)COC(=O)COc1ccc(Cl)cc1C (stereo not given)	1.15	0.995	0.997	0.977	0.983	0.987	0.943	0.986	0.979	0.907	1.03	0.981	1.01	1.05	0.989	0.828	0.962	0.934	0.923	0.937
O=S(=O)(Oc1ccc(Cl)cc1Cl)c1ccccc1	0.953	0.956	1	0.939	0.967	1.01	0.996	1.1	1.01	0.98	1.03	0.98	0.986	1.02	0.938	1.03	1.14	1.09	0.972	1.02
CC(C)N(C(=O)CS(=O)(=O)[O-])c1ccc(F)cc1.[Na+]	0.977	1.02	0.979	0.984	0.966	0.948	1.04	0.944	1.05	0.957	0.982	0.983	0.984	1.02	0.956	1.01	0.957	1.13	1.02	0.995
